About 14,000 (4.5%) of roughly 310,000 compounds showed an effect of 50% or more. Effects have a minus sign here. Shown is part of a subset that was picked to be rich in strong results.
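Further: peak tail current of the secondary pulse compared with the same well before compound.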

This assay deals with human ether-à-go-go-related gene (hERG) potassium channel (human, UniProt Q12809). Kind of assay: primary screen, population patch clamp on CHO cells stably expressing hERG; higher = less effect of the substance.
Sequence of human ether-à-go-go-related gene (hERG) potassium channel (Q12809 whole entry, looked up): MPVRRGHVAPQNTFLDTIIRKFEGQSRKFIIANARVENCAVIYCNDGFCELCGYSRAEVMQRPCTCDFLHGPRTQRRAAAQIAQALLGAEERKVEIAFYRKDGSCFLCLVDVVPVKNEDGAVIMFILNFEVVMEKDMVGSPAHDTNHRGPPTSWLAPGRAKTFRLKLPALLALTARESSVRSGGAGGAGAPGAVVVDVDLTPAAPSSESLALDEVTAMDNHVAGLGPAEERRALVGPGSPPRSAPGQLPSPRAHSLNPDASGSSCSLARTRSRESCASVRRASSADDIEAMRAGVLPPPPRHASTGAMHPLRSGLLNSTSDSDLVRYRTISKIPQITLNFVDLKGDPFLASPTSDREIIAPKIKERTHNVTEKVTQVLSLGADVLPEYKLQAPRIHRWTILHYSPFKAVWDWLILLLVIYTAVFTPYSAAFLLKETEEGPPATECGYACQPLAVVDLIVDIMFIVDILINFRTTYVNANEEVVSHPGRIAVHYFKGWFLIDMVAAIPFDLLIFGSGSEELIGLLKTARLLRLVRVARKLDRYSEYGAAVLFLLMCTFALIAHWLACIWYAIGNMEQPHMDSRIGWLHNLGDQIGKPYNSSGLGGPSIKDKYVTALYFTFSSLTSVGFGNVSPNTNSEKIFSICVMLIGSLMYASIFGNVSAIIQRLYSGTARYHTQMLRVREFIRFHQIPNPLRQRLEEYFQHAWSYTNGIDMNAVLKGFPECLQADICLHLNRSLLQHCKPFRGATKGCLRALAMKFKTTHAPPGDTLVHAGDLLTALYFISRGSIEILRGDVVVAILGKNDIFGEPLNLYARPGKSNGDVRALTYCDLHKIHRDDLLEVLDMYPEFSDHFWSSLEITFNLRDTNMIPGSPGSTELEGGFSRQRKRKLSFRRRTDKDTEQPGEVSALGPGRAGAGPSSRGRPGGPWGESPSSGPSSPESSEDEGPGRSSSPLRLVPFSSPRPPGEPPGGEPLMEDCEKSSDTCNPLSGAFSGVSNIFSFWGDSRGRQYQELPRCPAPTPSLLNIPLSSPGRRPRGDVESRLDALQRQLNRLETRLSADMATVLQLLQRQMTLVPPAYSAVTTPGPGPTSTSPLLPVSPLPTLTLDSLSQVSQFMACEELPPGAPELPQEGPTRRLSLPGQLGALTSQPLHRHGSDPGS
Take `Cc1ccc(N2CCN(C3=NC(=O)C(Cc4ccccc4)S3)CC2)cc1` (centres unmarked): the “hERG current change (%, negative = inhibition) at 10uM” value came out at -40.1%.
The value for `CCOc1ccc(NC(=O)CNC(=O)c2ccc([N+](=O)[O-])cc2)cc1` was -7.46%.
The value for `CCCCN1C(=O)c2ccc(C(=O)Nc3cccc(C)c3C)cc2C1=O` was 17.2%.
The value for `O=C(CN1CCN(S(=O)(=O)c2ccccc2)CC1)N1CCCCC1` was 10.8%; that for `O=C(CNC(=S)N(CCCN1CCOCC1)Cc1cccs1)NC1CCCC1` was -19.7%.
In the case of `CCN1CCN(CC(=O)N2N=CCC2c2ccccc2)CC1` (centres unmarked), the “hERG current change (%, negative = inhibition) at 10uM” value was 3.12%.
The value for `CC(=O)c1cc(Cl)ccc1OCc1cccc(S(=O)(=O)N2CCOCC2)c1` was -68.9%; that for `O=C(Cc1n[nH]c(=O)c2ccccc12)NC(c1ccccc1)c1ccccc1` was 6.6%.
Turning to `O=C(Nc1nc(-c2ccccn2)cs1)c1ccc(Br)s1`, the “hERG current change (%, negative = inhibition) at 10uM” value amounted to 7.34%.
The value for `Cc1ccc(S(=O)(=O)N2CCN(c3ccccc3)CC2)cc1` was 13%; that for `O=S(=O)(NCC(c1cccnc1)N1CCN(c2ccc(F)cc2)CC1)c1cc(F)ccc1F` (centres unmarked) was -65.8%.
Turning to `C/C(N)=C(/C#N)C(=O)COC(=O)[C@@H](NC(=O)c1ccccc1Cl)C(C)C`, the “hERG current change (%, negative = inhibition) at 10uM” value is 4.16%.
As for `O=C(CN1CCN(C/C=C/c2ccccc2)CC1)NC(=O)NC1CCCCC1`, the figure is -74.8%; as for `COc1ccc2nc(NC(=O)c3cccs3)sc2c1`, 8.71%; as for `Clc1ncc(CSc2ccccc2)s1`, 3.25%.
As for `CCCCNC(=O)CSc1nc2cc3c(cc2c(=O)n1Cc1ccco1)OCO3`, the figure is -10.8%; as for `CN(CCO)c1cc(NCCCN2CCC(Cc3ccccc3)CC2)c2nonc2c1[N+](=O)[O-]`, -38%.
The value for `CCC(CC)C(=O)Nc1nnc(S(=O)(=O)N2CCc3ccccc32)s1` was 17.9%; that for `Cc1ccc(/C=C/C(=O)OCC(=O)NCc2ccc(Cl)cc2)o1` was -13.9%; that for `CN(CC(=O)Nc1ccc(Cl)cc1)Cc1cc(=O)n2ccsc2n1` was -33.3%.
For the compound `S=c1[nH]c2ccccc2n1CCOc1ccccc1`, the “hERG current change (%, negative = inhibition) at 10uM” value was 8.28%.
As for `CC/C(=N\NC(=O)C1CC1)c1cccc(Cl)c1`, the figure is 30.9%.
As for `Cl.O=C(NN1CCN(Cc2ccccc2Cl)CC1)c1ccc(Cl)cc1`, the figure is -10.6%; as for `Br.C=CCn1c(=N)n(CC(=O)c2ccc(Br)s2)c2ccccc21`, -58.6%; as for `CN(CC(=O)Nc1ccc(Cl)c(C(F)(F)F)c1)C(=O)Cc1n[nH]c(=O)c2ccccc12`, -16.2%.
For the compound `O=C(/C=C/c1ccccc1)Nc1cc(S(=O)(=O)N2CCOCC2)ccc1N1CCCC1`, the “hERG current change (%, negative = inhibition) at 10uM” value is listed as -1.04%.
The value for `N/C(Cc1nc(-c2ccc(F)cc2)cs1)=N\O` was 13.7%.
The value for `CN1CCN(c2ccc([N+](=O)[O-])cc2C(=O)c2ccc(Cl)cc2)CC1` was -67.4%; that for `COc1ccc(N2C(=O)CC(Nc3cccc(C(C)=O)c3)C2=O)cc1OC` (centres unmarked) was 7.07%.
As for `CCOC(=O)N1CCN(Cc2nc(N)nc(Nc3ccccc3C)n2)CC1`, the figure is -14.9%.
As to `CCOc1ccc2ncc(S(=O)(=O)c3ccccc3)c(N3CCN(c4ccc(OC)cc4)CC3)c2c1`, the “hERG current change (%, negative = inhibition) at 10uM” value is -10.9%.
The value for `O=C(C1CCCN(Cc2ccccc2)C1)N1CCCCC1.O=C(O)C(=O)O` (centres unmarked) was 11.3%; that for `CC(CCc1ccccc1)NC(=O)c1ccc(-n2cncn2)c([N+](=O)[O-])c1` (centres unmarked) was -70.9%.
As for `Cc1ccc2[nH]c(=O)c(CN(Cc3ccco3)C(=O)N3CCOCC3)cc2c1`, the figure is -0.449%; as for `CCO[C@H]1OC(C(=O)Nc2ccccc2)=C[C@@H](c2coc3ccccc3c2=O)[C@@H]1CCCO`, -28.5%.
As for `Cc1nnc(SCC2=C(C(=O)[O-])N3C(=O)C(NC(=O)Cc4ccccc4)C3SC2)s1.[Na+]` (centres unmarked), the figure is 9.74%; as for `CN(Cc1cccnc1)Cc1c(C(=O)N2CCc3ccccc3C2)nc2ccc(Cl)cn12`, -20.1%.
Regarding `O=C1c2ccccc2C(=O)N1CCCc1cn(C[C@H]2CC[C@@H]([C@@H]3CC[C@H](Cn4cc(CCCN5C(=O)c6ccccc6C5=O)nn4)O3)O2)nn1`, the “hERG current change (%, negative = inhibition) at 10uM” value is on record as -23.8%.
The value for `CCc1ccccc1NC(=O)CN1CCN(CC(=O)Nc2cc(C)ccc2OC)CC1` was -28.4%; that for `O=C(CN1C2=NCCCN2c2ccccc21)c1cccs1` was -18.4%.
As for `CC(C)CN1CCN(Cc2nc3ccccc3s2)CC1CCO` (centres unmarked), the figure is -56.8%.
The value for `CCOC(=O)c1ccc(NC(=O)c2ccc(C)c(S(=O)(=O)N3CCOCC3)c2)cc1` was -33.4%; that for `CCOC(=O)Cn1c(=N)n(CCOc2ccc(F)cc2)c2ccccc21.Cl` was -65.8%; that for `CC(CC(=O)NC1CCCCC1)S(=O)(=O)c1ccc2c(c1)NC(=O)CO2` (centres unmarked) was 5.72%.
